Our source for the composite z-score and z-score values is PubChem BioAssay.

The subject of assay [1] is Wnt5a (protein binding on small-molecule microarray). The assay can be described thus: Wnt5a binders on small-molecule microarray, primary screen, biophysical, 635/667 nm fluorescence (AID 1142).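 Further: fluorescence read at 667 nm with signal to noise per printed feature.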 Conditions: 635 nm fluorescence, higher = more signal.
Assay [2] is described as follows: cell viability in Huh7 cells, primary screen, cytotoxicity control for HCV replication inhibitor project, CellTiter-Glo luminescence, basal, 48 h (AID 1143).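 Further: Huh7 hepatoma cells carrying a hepatitis C replication reporter with no stimulus; test concentration not given here.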 The note with it: Huh7 HCV replicon, higher = more signal, called active from +8 up or from −8 down. (In general: ATP-based viability assays read luminescence as a measure of living cells.)
Assay [3] in a line: P. aeruginosa biofilm formation inhibitors, primary screen, PAO1 strain, BacTiter-Glo luminescence, LB-PBS (AID 1144). The note with it: 12 h, higher = more signal.
Assay [4] is described as follows: CREB reporter modulators without forskolin, primary screen, cell-based, PC12, CRE-LacZ reporter, unstimulated (AID 1145). Conditions: no forskolin, luminescence, 4.5 h, higher = more signal, called active from +8 up or from −8 down.
Assay [5] is described as follows: CREB reporter modulators under forskolin, primary screen, cell-based, PC12, CRE-LacZ reporter, forskolin-stimulated (AID 1146).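 Further: PC12 cells with 6xCRE LacZ reporter stimulated by forskolin 10 µM; beta-galactosidase reporter signal reflecting CREB driven transcription.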 The note with it: luminescence, 4.5 h, higher = more signal, called active from +8 up or from −8 down.
The target of assay [6] is Streptavidin (Streptomyces avidinii) (UniProt P22629). As to the kind of experiment: streptavidin binders on small-molecule microarray, primary screen, artefact control for SMM compound annotation, biophysical, 635/667 nm fluorescence (AID 1147).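 Further: signal reflects streptavidin binding to arrayed compounds as a control protein.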 Conditions: streptavidin binding, higher = more signal.
The nature of assay [7]: small-molecule binders of probe aInhba, primary screen, biochemical, small-molecule microarray, 635/667 nm fluorescence (AID 1148).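 Further: score merges 667nm spot fluorescence with signal-to-noise for antibody binding to printed compounds.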 The note with it: higher = more signal.
For assay [8], the target named is Torsin-1A (Homo sapiens) (UniProt O14656). As to the kind of experiment: torsin A binders from cell lysate, primary screen, small-molecule microarray, wild-type, 635/667 nm (AID 1149). The note with it: COS7 hTOR1A-WT lysate, 635 nm fluorescence, higher = more signal.
Assay [9] shares this target. The assay can be described thus: small-molecule binders of mutant TOR1A in lysate, primary screen, cell lysate, small-molecule microarray, COS7 lysate, 635/667 nm fluorescence (AID 1150).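 Further: score pools 667 nm emission and signal to noise measuring lysate protein binding.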 Conditions: COS7 hTOR1A mutant lysate, 635 nm fluorescence, higher = more signal.
For assay [10], the system named is Sonic hedgehog protein (Shh). As to the kind of experiment: small-molecule binders of Shh protein, primary screen, biochemical, small-molecule microarray, 635/667 nm fluorescence (AID 1151).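 Further: Shh protein binding to compounds spotted on small-molecule microarray slides; score combines spot fluorescence intensity with signal-to-noise across triplicate slides.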 Conditions: small-molecule microarray binding, 635 nm fluorescence; higher = more signal.

The source made the active and inactive calls. Unless noted, how the calls were made is not given here.

Sequence of Streptavidin (Streptomyces avidinii) (P22629 whole entry, looked up): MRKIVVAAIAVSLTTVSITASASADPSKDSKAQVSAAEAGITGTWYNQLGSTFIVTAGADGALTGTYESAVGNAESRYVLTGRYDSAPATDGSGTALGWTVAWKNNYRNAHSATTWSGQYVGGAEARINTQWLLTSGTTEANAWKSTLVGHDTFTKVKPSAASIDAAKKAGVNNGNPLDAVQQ
Sequence of Torsin-1A (Homo sapiens) (O14656 whole entry, looked up): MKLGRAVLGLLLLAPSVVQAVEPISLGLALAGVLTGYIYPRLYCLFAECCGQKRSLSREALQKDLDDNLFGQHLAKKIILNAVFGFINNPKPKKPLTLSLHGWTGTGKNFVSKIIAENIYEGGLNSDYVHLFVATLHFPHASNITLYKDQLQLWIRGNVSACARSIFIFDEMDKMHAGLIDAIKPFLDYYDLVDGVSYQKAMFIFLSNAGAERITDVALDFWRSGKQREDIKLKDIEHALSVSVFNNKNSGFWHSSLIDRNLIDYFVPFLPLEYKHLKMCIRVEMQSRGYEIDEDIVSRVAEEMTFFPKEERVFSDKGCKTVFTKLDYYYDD

On to `CCCC=C(CCC)[C@@H](NC(=O)c1cccs1)c1ccc(C(F)(F)F)cc1`, for which the composite z-score in assay [1] is 0.374; in assay [6], 0.882; in assay [7], 0.473; in assay [8], 0.598; in [9], 0.704; in assay [10], 1.18. Further, the z-score is -3.78 (inactive) in assay [2], -0.407 (inactive) in assay [3], -0.761 (inactive) in [4] and 0.796 (inactive) in assay [5].
As for `O=C1c2ccccc2[C@](Cc2ccccc2I)(C(=O)NCC(F)(F)F)[C@H](c2ccc(CO)cc2)N1Cc1ccccc1Cl`, the composite z-score in assay [1] was 0.0919; in assay [6] it was 0.742; in assay [7], 0.216; in assay [8], -0.14; in assay [9], 0.34; in assay [10] it was 1.37. Further, the z-score in assay [2] is -0.703 (inactive); in assay [3], -1.28 (inactive); in [4] it was 0.506 (inactive); in [5], 0.779 (inactive).
Take `COc1ccc([Si](C)(C)[C@H]2[C@H](CCO)O[C@@]3(C(=O)N(Cc4ccc(N(C=O)c5ccccc5)cc4)c4ccccc43)[C@@H]2C)cc1`: the composite z-score in assay [1] is -0.308; in assay [6] it was 0.114; in [7], -0.157; in [8], -0.498; in assay [9], -0.074; in assay [10], 0.399. The z-score is -5.81 (inactive) in assay [2], -0.305 (inactive) in assay [3], 1.92 (inactive) in [4] and -1.24 (inactive) in [5].
In the case of `COc1ccc([Si](C)(C)[C@H]2[C@H](CC(=O)N3Cc4ccccc4C[C@H]3CO)O[C@@]3(C(=O)N(Cc4cccc(N5CCC5=O)c4)c4ccccc43)[C@@H]2C)cc1`, the composite z-score was 0.512 in assay [1]; -0.0369 in assay [6]; 0.0183 in [7]; 0.906 in assay [8]; 0.838 in assay [9]; 1.74 in assay [10]. Also, the z-score in assay [2] is -3.64 (inactive); in assay [3], 0.187 (inactive); in assay [4], 7.57 (inactive); in assay [5] it was -0.86 (inactive).
`O=C1NC(=O)C2C1C=CC(C(O)c1cccs1)N2Nc1ccc(Cl)cc1Cl` (stereo not given): the composite z-score in assay [1] is -0.0653; in [6], -0.695; in assay [7], -0.118; in assay [8], 0.352; in assay [9] it was 0.112; in assay [10] it was -0.0963. Also, the z-score in assay [2] is 0.0581 (inactive); in assay [3], -0.24 (inactive); in assay [4], -0.136 (inactive); in assay [5] it was -0.109 (inactive).
As to `COc1ccc(CCNC(=O)[C@@]2(Sc3ccc(C)cc3)CC(=O)N(C(C)C)[C@@H]2c2ccc(CO)cc2I)cc1`, the composite z-score in assay [1] is -0.161; in assay [6] it was -0.738; in [7], -0.0986; in assay [8] it was 0.0086; in assay [9] it was -0.622; in [10] it was -0.156. The z-score is -0.887 (inactive) in [2], 0.844 (inactive) in assay [3], -0.295 (inactive) in assay [4] and 0.652 (inactive) in assay [5].
For the compound `CCS[C@H]1[C@@H](C(=O)O)[C@H](c2ccc(C)cc2)N(S(=O)(=O)c2ccc(C)cc2)[C@@H]1CC`, the composite z-score in assay [1] was 0.261; in assay [6] it was 0.68; in assay [7] it was 0.206; in [8], -0.0832; in assay [9] it was 0.477; in [10], -0.7. Further, the z-score in assay [2] was -0.0715 (inactive); in assay [3], -0.54 (inactive); in assay [4], -0.928 (inactive); in assay [5], -0.334 (inactive).
Take `C=C(CCCC)/C(=C/C[C@H](OC(=O)c1ccncc1)c1ccccc1OCCO)c1cnc2ccccc2c1`: the composite z-score is 0.265 in [1]; 1.74 in assay [6]; -0.0471 in [7]; 0.609 in [8]; 0.712 in assay [9]; 1.45 in [10]. For the same compound, the z-score was -0.401 (inactive) in assay [2], 0.0698 (inactive) in assay [3], -0.583 (inactive) in assay [4] and 0.494 (inactive) in assay [5].
As for `C=C[C@H](C)[C@@H](OC(=O)Nc1ccc(OC)cc1)c1ccc(O)c2ccccc12`, the composite z-score in assay [1] is 0.198; in assay [6], -0.387; in assay [7], -0.206; in [8] it was 0.308; in [9], 0.422; in assay [10], 1.36. The z-score was -6 (inactive) in assay [2], -0.899 (inactive) in assay [3], 0.804 (inactive) in [4] and 0.819 (inactive) in assay [5].
As for `NC(=O)NCC#Cc1ccc2c(c1)[C@]1(C(=O)N2)[C@H](c2ccc(O)cc2)N2[C@H](c3ccccc3)[C@H](c3ccccc3)OC(=O)[C@H]2[C@@H]1C(=O)O`, the composite z-score in [1] is -0.763; in [6], -0.256; in assay [7], -0.299; in [8] it was -1.13; in [9], -0.914; in assay [10], -0.453. Also, the z-score in [2] is 0.0192 (inactive); in [3], -0.248 (inactive); in assay [4] it was 0.895 (inactive); in assay [5] it was -0.226 (inactive).
